Reference: the supplement of paper PMC11732987, “Enantioselective OTUD7B fragment discovery through chemoproteomics screening and high-throughput optimisation” (Communications Chemistry, 2025)

Columns and labels:
Assay in all cases: log2 ratio of Biotin-Ahx-Ub-VS probe labelling (fragment/DMSO); higher = less target engagement (more negative = stronger competition), active = hit call of the paper (q ≤ 0.05, log2 ratio ≤ -1)
Conditions in all cases: compound concentration: 200 uM; treatment time: 3 h
USP34 = USP34 (UniProt Q70CQ2)
In short: (§1)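 Labelled DUBs from HEK293T lysate were NeutrAvidin-enriched, digested with LysC and trypsin, and run by diaPASEF LC-MS/MS. Before that, each 495 µg sample in Tris/CHAPS/IGEPAL buffer with protease inhibitors was treated in triplicate with fragment at 200 µM or vehicle for 3 h, then with Biotin-Ahx-Ub-VS at 0.5 µM final for 1 h. Values are average log2 ratios of fragment over vehicle by unpaired t-test, based on global-median-normalised Spectronaut label-free quantities from proteins with ≥2 unique peptides.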

USP36 = target: T1, USP36 (UniProt Q9P275)
T1 sequence (whole entry): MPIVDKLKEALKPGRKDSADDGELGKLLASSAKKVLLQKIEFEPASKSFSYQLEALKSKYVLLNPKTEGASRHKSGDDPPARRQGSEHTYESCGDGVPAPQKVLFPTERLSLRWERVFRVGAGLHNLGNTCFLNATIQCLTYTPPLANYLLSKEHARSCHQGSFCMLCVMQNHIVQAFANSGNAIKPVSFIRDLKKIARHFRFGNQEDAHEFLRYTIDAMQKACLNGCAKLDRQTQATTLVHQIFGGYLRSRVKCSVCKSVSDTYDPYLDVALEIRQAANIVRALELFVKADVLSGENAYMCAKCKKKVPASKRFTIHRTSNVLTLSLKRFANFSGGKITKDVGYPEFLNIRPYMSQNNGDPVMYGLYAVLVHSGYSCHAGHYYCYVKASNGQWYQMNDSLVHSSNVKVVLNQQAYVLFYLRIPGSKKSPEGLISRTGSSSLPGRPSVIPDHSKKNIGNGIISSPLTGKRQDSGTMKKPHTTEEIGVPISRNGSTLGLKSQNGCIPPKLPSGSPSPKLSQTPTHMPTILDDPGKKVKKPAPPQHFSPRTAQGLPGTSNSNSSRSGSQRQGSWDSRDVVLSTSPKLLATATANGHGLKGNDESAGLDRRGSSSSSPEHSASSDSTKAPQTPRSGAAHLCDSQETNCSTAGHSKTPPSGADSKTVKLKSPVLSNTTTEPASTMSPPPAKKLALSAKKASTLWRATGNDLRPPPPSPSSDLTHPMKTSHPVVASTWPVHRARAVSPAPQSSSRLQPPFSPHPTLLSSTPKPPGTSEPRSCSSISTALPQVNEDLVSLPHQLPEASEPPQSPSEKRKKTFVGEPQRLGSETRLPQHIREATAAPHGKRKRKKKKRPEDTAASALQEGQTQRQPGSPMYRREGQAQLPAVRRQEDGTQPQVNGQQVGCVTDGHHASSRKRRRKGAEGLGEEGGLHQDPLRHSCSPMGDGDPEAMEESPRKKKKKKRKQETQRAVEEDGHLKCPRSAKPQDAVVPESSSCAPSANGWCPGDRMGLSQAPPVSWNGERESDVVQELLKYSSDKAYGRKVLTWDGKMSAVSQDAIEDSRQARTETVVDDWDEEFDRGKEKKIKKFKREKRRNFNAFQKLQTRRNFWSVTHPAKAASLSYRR
In short: as §1

USP38 = target: T2, USP38 (UniProt Q8NB14)
T2 sequence (whole entry): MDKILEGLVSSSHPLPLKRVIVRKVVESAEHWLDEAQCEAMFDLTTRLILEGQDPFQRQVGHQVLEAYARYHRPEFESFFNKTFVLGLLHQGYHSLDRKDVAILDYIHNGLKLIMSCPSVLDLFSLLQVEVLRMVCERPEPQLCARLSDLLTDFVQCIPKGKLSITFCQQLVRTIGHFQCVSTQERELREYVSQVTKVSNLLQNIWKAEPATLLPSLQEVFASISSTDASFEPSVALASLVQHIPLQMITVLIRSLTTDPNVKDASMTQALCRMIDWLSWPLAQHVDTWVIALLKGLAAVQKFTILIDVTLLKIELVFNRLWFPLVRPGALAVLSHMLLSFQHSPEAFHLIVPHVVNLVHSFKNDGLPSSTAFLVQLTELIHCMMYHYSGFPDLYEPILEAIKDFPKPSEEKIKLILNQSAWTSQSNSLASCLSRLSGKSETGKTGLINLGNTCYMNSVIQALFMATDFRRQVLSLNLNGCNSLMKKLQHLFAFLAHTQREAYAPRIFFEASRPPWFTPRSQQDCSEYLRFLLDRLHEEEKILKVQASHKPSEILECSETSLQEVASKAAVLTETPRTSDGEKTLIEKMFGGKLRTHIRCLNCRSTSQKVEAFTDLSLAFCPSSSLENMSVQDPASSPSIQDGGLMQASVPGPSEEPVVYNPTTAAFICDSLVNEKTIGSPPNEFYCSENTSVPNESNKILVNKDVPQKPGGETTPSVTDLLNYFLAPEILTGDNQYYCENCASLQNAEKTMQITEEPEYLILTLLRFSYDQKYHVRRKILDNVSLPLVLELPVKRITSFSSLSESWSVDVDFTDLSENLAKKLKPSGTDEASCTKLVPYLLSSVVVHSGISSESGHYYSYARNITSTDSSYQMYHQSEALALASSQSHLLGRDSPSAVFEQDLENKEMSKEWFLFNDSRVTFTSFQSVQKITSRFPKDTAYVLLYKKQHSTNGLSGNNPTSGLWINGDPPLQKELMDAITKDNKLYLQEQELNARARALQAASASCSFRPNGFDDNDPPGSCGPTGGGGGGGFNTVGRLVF
In short: as §1

USP39 = target: T3, USP39 (UniProt Q53GS9)
T3 sequence (whole entry): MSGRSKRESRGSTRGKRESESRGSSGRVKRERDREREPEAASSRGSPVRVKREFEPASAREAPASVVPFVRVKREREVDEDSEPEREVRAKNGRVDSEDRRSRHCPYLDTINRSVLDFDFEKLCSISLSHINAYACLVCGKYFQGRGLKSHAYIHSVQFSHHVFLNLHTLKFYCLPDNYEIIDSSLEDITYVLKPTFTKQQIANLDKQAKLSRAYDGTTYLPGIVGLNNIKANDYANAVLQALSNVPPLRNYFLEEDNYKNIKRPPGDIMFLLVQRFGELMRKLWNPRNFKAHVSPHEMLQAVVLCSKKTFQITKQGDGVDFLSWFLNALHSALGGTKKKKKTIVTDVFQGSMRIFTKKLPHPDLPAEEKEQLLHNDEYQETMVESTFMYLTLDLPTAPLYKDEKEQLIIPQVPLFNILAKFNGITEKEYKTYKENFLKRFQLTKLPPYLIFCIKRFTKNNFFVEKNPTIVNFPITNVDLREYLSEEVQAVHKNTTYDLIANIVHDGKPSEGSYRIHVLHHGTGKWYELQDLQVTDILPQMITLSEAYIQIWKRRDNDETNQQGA
In short: as §1

USP4 = target: T4, USP4 (UniProt Q13107)
T4 sequence (whole entry): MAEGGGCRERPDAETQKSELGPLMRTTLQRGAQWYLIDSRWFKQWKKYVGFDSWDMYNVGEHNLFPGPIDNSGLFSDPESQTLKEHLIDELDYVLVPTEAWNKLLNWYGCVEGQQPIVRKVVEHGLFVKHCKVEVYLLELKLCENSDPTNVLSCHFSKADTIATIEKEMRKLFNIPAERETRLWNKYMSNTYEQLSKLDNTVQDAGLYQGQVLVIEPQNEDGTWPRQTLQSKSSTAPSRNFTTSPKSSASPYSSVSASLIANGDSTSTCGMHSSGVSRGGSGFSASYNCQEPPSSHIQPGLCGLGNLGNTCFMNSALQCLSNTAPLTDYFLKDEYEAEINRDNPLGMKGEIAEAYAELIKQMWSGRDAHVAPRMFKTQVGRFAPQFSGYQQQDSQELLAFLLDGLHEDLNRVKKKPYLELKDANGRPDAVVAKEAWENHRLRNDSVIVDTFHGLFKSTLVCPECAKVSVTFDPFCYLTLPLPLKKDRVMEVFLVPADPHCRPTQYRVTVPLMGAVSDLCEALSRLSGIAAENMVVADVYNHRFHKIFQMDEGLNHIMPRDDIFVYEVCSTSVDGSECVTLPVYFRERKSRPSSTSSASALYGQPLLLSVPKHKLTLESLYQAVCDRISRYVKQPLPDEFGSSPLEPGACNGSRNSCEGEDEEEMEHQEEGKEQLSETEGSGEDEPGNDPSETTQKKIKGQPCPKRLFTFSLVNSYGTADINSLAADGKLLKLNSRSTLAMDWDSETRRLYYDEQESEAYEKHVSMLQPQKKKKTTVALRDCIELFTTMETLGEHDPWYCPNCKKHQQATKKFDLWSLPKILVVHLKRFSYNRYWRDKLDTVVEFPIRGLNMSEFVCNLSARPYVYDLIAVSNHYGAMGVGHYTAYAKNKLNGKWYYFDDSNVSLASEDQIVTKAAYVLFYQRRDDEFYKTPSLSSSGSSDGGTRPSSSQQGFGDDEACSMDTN
In short: as §1

Measured: log2 ratio of Biotin-Ahx-Ub-VS probe labelling

Chain of USP34 (Q70CQ2 whole entry, the tested form may be a part): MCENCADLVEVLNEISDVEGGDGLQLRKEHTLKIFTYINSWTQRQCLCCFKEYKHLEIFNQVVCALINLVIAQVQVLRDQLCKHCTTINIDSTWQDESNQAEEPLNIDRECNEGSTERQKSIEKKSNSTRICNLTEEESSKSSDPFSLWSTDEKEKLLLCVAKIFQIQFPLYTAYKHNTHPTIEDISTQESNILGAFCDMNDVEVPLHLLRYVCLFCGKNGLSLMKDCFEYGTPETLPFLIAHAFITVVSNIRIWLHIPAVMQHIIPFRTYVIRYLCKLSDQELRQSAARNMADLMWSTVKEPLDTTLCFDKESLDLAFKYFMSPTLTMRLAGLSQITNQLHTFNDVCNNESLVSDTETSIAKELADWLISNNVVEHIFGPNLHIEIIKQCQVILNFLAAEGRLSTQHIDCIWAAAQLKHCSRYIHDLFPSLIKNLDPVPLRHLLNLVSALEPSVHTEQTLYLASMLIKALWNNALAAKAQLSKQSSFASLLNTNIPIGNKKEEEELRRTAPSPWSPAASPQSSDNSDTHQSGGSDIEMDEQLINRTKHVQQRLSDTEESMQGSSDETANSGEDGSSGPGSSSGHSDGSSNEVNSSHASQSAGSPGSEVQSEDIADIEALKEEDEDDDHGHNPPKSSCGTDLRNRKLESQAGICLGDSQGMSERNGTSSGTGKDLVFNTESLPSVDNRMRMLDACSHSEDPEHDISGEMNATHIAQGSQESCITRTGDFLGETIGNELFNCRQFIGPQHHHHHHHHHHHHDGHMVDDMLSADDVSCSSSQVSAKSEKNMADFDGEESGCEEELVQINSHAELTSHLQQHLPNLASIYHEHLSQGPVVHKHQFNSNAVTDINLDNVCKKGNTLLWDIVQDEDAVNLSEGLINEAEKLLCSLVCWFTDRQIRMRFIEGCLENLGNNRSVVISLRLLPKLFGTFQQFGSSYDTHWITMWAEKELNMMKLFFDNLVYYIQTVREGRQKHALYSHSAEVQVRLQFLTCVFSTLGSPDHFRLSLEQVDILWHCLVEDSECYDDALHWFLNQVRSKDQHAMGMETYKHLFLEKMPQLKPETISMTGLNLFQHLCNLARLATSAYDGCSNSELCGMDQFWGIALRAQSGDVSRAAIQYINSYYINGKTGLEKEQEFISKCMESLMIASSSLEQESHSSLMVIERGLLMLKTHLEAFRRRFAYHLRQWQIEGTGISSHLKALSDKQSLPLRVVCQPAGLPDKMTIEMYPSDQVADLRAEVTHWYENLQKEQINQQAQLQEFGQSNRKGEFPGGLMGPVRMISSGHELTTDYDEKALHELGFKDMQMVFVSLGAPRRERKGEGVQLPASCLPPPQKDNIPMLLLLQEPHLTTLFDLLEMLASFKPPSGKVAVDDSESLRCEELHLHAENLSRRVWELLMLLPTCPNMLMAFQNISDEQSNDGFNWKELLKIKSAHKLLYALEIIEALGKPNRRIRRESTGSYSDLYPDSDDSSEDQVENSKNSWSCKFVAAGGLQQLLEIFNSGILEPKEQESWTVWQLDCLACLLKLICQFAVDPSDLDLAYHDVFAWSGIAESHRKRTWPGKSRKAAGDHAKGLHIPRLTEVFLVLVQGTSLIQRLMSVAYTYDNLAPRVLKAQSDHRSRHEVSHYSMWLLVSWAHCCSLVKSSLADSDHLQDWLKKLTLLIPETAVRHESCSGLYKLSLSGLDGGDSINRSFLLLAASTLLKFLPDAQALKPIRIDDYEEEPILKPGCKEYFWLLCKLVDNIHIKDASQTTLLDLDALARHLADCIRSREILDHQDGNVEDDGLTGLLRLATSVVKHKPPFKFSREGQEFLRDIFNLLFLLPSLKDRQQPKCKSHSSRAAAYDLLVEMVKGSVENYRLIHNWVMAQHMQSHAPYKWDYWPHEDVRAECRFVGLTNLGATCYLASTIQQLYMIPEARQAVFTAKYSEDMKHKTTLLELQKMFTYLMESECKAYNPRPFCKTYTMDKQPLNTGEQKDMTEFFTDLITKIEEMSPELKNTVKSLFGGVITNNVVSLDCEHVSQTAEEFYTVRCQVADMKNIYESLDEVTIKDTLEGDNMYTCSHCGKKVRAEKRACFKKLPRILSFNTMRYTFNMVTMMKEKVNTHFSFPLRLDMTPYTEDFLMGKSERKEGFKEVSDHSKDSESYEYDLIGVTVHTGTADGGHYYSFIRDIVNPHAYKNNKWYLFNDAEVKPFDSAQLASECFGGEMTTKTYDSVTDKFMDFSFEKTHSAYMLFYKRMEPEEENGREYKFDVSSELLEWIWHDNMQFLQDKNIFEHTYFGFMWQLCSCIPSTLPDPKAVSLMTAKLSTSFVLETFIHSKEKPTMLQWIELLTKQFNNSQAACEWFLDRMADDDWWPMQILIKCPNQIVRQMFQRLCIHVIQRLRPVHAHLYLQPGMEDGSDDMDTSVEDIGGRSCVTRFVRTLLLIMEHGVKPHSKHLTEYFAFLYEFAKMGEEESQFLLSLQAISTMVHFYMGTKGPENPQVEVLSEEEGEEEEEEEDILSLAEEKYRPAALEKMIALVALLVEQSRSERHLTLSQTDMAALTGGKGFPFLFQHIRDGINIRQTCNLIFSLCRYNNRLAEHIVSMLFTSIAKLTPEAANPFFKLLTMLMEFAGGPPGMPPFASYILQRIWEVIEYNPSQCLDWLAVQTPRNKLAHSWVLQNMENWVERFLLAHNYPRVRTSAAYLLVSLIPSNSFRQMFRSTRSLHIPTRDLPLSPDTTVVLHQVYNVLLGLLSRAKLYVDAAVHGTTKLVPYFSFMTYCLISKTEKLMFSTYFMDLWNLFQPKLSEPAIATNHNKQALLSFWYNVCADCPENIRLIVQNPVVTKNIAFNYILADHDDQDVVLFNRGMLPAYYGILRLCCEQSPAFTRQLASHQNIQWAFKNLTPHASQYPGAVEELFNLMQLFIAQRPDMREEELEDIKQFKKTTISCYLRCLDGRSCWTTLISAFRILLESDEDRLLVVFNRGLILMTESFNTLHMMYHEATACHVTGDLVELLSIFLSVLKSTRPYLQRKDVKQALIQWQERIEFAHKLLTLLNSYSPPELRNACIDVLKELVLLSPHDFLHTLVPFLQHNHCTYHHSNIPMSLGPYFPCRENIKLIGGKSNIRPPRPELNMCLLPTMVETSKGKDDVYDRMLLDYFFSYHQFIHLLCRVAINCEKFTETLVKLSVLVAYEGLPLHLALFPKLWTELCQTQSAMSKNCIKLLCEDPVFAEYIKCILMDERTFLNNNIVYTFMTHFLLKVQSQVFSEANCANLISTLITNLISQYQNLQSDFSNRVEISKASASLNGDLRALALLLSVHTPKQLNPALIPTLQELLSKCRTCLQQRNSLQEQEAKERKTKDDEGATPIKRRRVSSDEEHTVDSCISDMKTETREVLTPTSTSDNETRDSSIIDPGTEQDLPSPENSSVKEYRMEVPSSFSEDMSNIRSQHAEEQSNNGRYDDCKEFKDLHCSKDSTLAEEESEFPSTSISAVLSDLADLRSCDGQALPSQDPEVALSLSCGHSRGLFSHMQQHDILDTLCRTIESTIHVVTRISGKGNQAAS

Cc1cccc(N(CCC#N)C(=O)CCl)c1C
inactive: USP34 -0.119 | USP36 -0.0707 | USP38 -0.0489 | USP39 -0.305 | USP4 0.163
